Laboratory results reported in PubChem BioAssay AID1626 (SRMLSC, 2009).
Screen size: about 220,000 compounds; about 2,000 (0.91%) were called active. Inconclusive results (about 2%) are left out. Cut-off read from the data, not from the text of the source: inconclusive = inhibition above about 80% without an active follow-up result; inactive = below that; test concentration not stated here. The list is a sample of the results. Entries with a potency or affinity are not part of this list.

assay: M. tuberculosis H37Rv growth inhibitors, H37Rv strain (AID 1626); conditions: stronger effect = higher value, concentration not given here;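 note: bacteria incubated seven days before Alamar blue readout; 0% = bacteria only wells and 100% = bacteria with antibiotic wells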

| SMILES | inhibition |
| --- | --- |
| O=C(NCCc1nc2ccccc2[nH]1)/C(=C/c1ccc2c(c1)OCO2)NC(=O)c1ccccc1 | 1.83% (inactive) |
| O=C(NCCc1nc2ccccc2[nH]1)/C(=C/c1ccc2c(c1)OCO2)NC(=O)c1ccccc1Cl | 2.62% (inactive) |
| Nc1nc(N)nc(-c2ccccn2)n1 | -3.41% (inactive) |
| Cc1n[nH]c(C)c1Cc1c(F)cccc1Cl | -0.71% (inactive) |
| CC(NCc1ccc(Cl)cc1Cl)C(O)c1ccccc1 (configuration not stated) | 5.99% (inactive) |
| CC1CCCN(S(=O)(=O)c2ccc3c(c2)CCN3C(=O)C2CCC2)C1 (configuration not stated) | 5.83% (inactive) |
| ONC(=Nc1ccc(Cl)cc1)c1ccc(Cl)cc1 | -13.7% (inactive) |
| Cc1nn(-c2ccccc2)c(N)c1C(c1ccccc1)c1c(C)nn(-c2ccccc2)c1N | 9.35% (inactive) |
| Cc1ccc(C(c2c(C)nn(-c3ccccc3)c2N)c2c(C)nn(-c3ccccc3)c2N)cc1 | 6.99% (inactive) |
| C#CCNC(=O)C1CCN(c2cc(C)nc(-c3ccccc3)n2)CC1 | -0.44% (inactive) |
| CCOC(=O)c1cc([N+](=O)[O-])sc1NC(=O)c1ccc(S(=O)(=O)N2CC3(C)CC2CC(C)(C)C3)cc1 (configuration not stated) | -0.55% (inactive) |
| O=C(O)c1ccc(O)c(N2C(=O)Nc3ccccc3N2O)c1 | -1.41% (inactive) |
| CC[C@@H]1C=C(C)C[C@H](C)C[C@H](OC)[C@H]2O[C@@](O)(C(=O)C(=O)N3CCCC[C@H]3C(=O)O[C@H](/C(C)=C/[C@@H]3CC[C@@H](O)[C@H](OC)C3)[C@H](C)[C@@H](O)CC1=O)[C@H](C)C[C@@H]2OC | 5.69% (inactive) |
| Fc1cccc(CSc2nc3ncc(Cl)cc3[nH]2)c1 | -0.1% (inactive) |
| CCc1[nH]c(=S)c(C#N)c2c1CCCC2 | -2.7% (inactive) |
| COc1cc2cc(/C=C/C(=O)c3ccco3)c(Cl)nc2cc1OC | -1.16% (inactive) |
| Cc1ccc(N/C=C/C(=O)c2ccco2)c(O)c1 | -2.39% (inactive) |
| Cc1cccc2cc(/C=C/C(=O)c3ccco3)c(Cl)nc12 | 7.5% (inactive) |
| CCOc1ccc2nc(Cl)c(/C=C/C(=O)c3ccco3)cc2c1 | 21.5% (inactive) |
| Cc1nc([N+](=O)[O-])cn1CC(=O)NCCCO | 8.65% (inactive) |
| Cc1ccc(-n2c(CNC(=O)c3cccs3)nnc2SCC(=O)NO)cc1 | 2.75% (inactive) |
| COC(=O)c1ccc(CN2CCN(Cc3ccccc3)C(CCO)C2)cc1 (configuration not stated) | -3.82% (inactive) |
| COc1ccc(N(C(=O)c2ccco2)C(C(=O)NC2CCCC2)c2ccc(N(C)C)cc2)cc1OC (configuration not stated) | -5.56% (inactive) |

| SMILES | inhibition |
| --- | --- |
| O=c1cc(-c2ccccc2)nc2c(-c3ccccc3)c(C(F)(F)F)[nH]n12 | 2.66% (inactive) |
| CCCc1cc(=O)n2[nH]c(C)c(-c3ccccc3)c2n1 | 11.9% (inactive) |
| COC(=O)Cc1cc(=O)n2[nH]c(C)c(-c3ccccc3)c2n1 | -0.6% (inactive) |
| Cc1ccccc1-c1cc2nc(-c3ccc([N+](=O)[O-])cc3)cc(=O)n2[nH]1 | -6.76% (inactive) |
| COc1ccc(CCNCC(O)c2ccccc2)cc1 (configuration not stated) | -12.7% (inactive) |
| CC(NC(=O)c1ccccc1NC(=O)c1ccncc1)c1ccccc1 (configuration not stated) | 6.19% (inactive) |
| CC(C)OC(=O)/C(=C\c1cccc2ccccc12)NC(=O)c1ccccc1 | 11.6% (inactive) |
| N/C(=N\OC(=O)c1ccc(Cl)cc1)c1[nH]ncc1Br | -8.82% (inactive) |
| CC(C)(C)NC(=O)c1ccc2c(c1)N(CC(=O)N1CCN(c3ccc(F)cc3)CC1)C(=O)C(C)(C)O2 | 8.11% (inactive) |
| O=C(O)c1cccc(S(=O)(=O)Nc2ccccc2N2CCOCC2)c1 | -1.57% (inactive) |
| Cc1cccc(C(=O)O/N=C(\N)Cc2ccc([N+](=O)[O-])cc2)c1 | 7.62% (inactive) |
| COc1ccccc1C1(CCN=Cc2ccc(N(C)C)cc2)CCOC(C)(C)C1 (configuration not stated) | 2.7% (inactive) |
| CCC(/C=C1\Sc2ccc(OC)cc2N1CC)=C\c1sc2ccc(OC)cc2[n+]1CCCS(=O)(=O)[O-] | 0.61% (inactive) |
| CCC(=O)/C=C1\Sc2ccc(OC)cc2N1CCO | -14.1% (inactive) |
| O=C(NC1CCS(=O)(=O)C1)C1C2CC3CC(C2)CC1C3 (configuration not stated) | 0.76% (inactive) |
| O=C1CCCC(=O)C1Sc1ccc(Cl)cc1 | 3.4% (inactive) |
| COc1ccc(N=C/C=C2\C=C(c3ccccc3)OC(C)(C)O2)cc1 | 76.4% (inactive) |
| CC1(C)OC(c2ccccc2)=C/C(=C/C=Nc2ccccc2)O1 | -2.83% (inactive) |
| C1CSC2(N1)C1CC3CC2CC(C1)C31NCCS1 (configuration not stated) | -4.53% (inactive) |
| Cc1cc(C)cc(NC(=O)c2ccccc2CC[N+](=O)[O-])c1 | 58.2% (inactive) |
| O=C(NCCCN1CCN(CCCNC(=O)c2ccc(F)cc2)CC1)c1ccc(F)cc1 | -9.24% (inactive) |
| CC(C)(C)c1ccc(C(=O)NCCN2CCCC2)cc1 | -0.48% (inactive) |
| CCOC(=O)c1ccc(NC(=O)NCCc2ccccc2OC)cc1 | 5.79% (inactive) |

| SMILES | inhibition |
| --- | --- |
| CCN(CC)C(=O)c1c(C)[nH]c(=S)c(C#N)c1-c1ccco1 | -4.78% (inactive) |
| Brc1ccc(-c2cn3cccnc3n2)cc1 | -1.72% (inactive) |
| Brc1ccc(-c2cn3ccccc3n2)cc1 | -4.5% (inactive) |
| O=C1CCC(=O)N1CNc1cccnc1 | -9.49% (inactive) |
| O=C1C2=C(CCCC2)C(=O)N1CNc1ccccc1 | -13.7% (inactive) |
| CCn1c(=S)sc2c(=O)n(-c3ccccc3)c(=S)[nH]c21 | -1.81% (inactive) |
| COc1ccc(C(=O)N2CCN(c3ccccc3OC)CC2)cc1 | 0.49% (inactive) |
| O=C(O)/C=C/c1ccc(S(=O)(=O)NCc2cccnc2)cc1 | -0.59% (inactive) |
| CN(CC(O)COC(c1ccccc1)c1ccccc1)C1CCCCC1 (configuration not stated) | 5.91% (inactive) |
| CC1CCCC(NC(=O)CSc2ccc(F)cc2)C1C (configuration not stated) | -2.7% (inactive) |
| Cc1nn(CCCC(=O)Nc2cc(Oc3ccccc3)cc([N+](=O)[O-])c2)c(C)c1[N+](=O)[O-] | 4.46% (inactive) |
| Cc1ccc(C)c(Oc2cc(NC(=O)CCCn3nc(C)c([N+](=O)[O-])c3C)cc([N+](=O)[O-])c2)c1 | 5.87% (inactive) |
| Cc1c(Cl)c([N+](=O)[O-])nn1CCCC(=O)Nc1cccc(Cl)c1 | -0.67% (inactive) |
| Cc1cc([N+](=O)[O-])nn1CCCC(=O)Nc1cc(Oc2ccccc2)cc([N+](=O)[O-])c1 | 33.1% (inactive) |
| Cc1cc([N+](=O)[O-])nn1CCCC(=O)Nc1cc(Oc2ccc(F)cc2)cc([N+](=O)[O-])c1 | 76% (inactive) |
| Cc1ccccc1Oc1cc(NC(=O)CCCn2nc(C)c([N+](=O)[O-])c2C)cc([N+](=O)[O-])c1 | 4.71% (inactive) |
| CN1CCC(C2(O)c3ccccc3CCc3ccccc32)CC1 | -4.72% (inactive) |
| Cc1ccc(-c2nn(-c3ccccc3)cc2/C=N/NC(=O)CSc2nnc(C)n2-c2ccccc2)cc1 | 5.75% (inactive) |
| COc1cc(NC(=O)CCCc2c[nH]c3ccccc23)cc(OC)c1 | 13% (inactive) |
| COc1ccc(/C=N/NC(=O)c2cc(C34CC5CC(CC(C5)C3)C4)[nH]n2)cc1OC | -1.09% (inactive) |
| COCCN1C(=O)N[C@@H](c2cccc(F)c2)C(C(=O)OC)=C1C | -7.87% (inactive) |
| CC(=O)c1ccc(NC(=O)C(NC(=O)c2ccccc2)=C(C)C)cc1 | -4.51% (inactive) |
| Cc1ccccc1Nc1c(-c2ccncc2)nc2ccc(Cl)cn12 | -2.88% (inactive) |

| SMILES | inhibition |
| --- | --- |
| Cc1ccc2nc(-c3cccnc3)c(Nc3ccccc3C)n2c1 | 5.59% (inactive) |
| Cc1cccc2nc(-c3cccnc3)c(Nc3ccccc3)n12 | -0.36% (inactive) |
| Clc1ccc(-c2nc3cnccn3c2Nc2ccc3c(c2)OCO3)cc1 | 31% (inactive) |
| Cc1ccc2nc(-c3ccncc3)c(Nc3ccccc3)n2c1 | 2.3% (inactive) |
| Cc1ccc2nc(-c3ccco3)c(Nc3ccccc3)n2c1 | 2.97% (inactive) |
| Cc1cccc2nc(-c3ccco3)c(Nc3ccccc3)n12 | -7.83% (inactive) |
| Clc1ccc(-c2nc3ncccn3c2Nc2ccc3c(c2)OCO3)cc1 | 7.95% (inactive) |
| CCN1CCN(C(=O)COc2ccc3c(c2)C(=O)CC2(CCN(C(C)=O)CC2)O3)CC1 | -8.68% (inactive) |
| CCOC(=O)C1CCN(C(=O)CSc2ccc(Cl)cc2)CC1 | 1.63% (inactive) |
| O=C(c1ccc([N+](=O)[O-])c(CS(=O)(=O)c2ccc(Cl)cc2)c1)N1CCCCC1 | 3.1% (inactive) |
| CCOC(=O)CSc1ccc2nnc(CCNS(=O)(=O)c3ccc(C)cc3)n2n1 | 4.15% (inactive) |
| Cc1oc(C(C)(C)C)c(CN2CCCC2)c1C(=O)O | 5.71% (inactive) |
| Cc1cccc(-c2nnc(SCC#N)n2C)c1 | 1.96% (inactive) |
| CCOC(=O)c1cc(C(C)(C)C)nc(SC)c1C#N | 0.56% (inactive) |
| COc1ccc(C(O)P(=O)(OCC(C)C)OCC(C)C)c(OC)c1 (configuration not stated) | 5.08% (inactive) |
| Cc1cc(C)n2nc(C(=O)Nc3nccs3)nc2n1 | -4.36% (inactive) |
| O=c1c2c3c(sc2nc2sc(CN4CCOCC4)cn12)CCCC3 | -5.88% (inactive) |
| CC(=O)Nc1c(C(=O)C2CC2)oc2ccccc12 | 8.66% (inactive) |
| O=C(O)CCSCC(=O)Nc1c(C(=O)C2CC2)oc2ccccc12 | -2.71% (inactive) |
| CC1(C)Cc2ccccc2C(N/N=C/c2ccc([N+](=O)[O-])cc2)=N1 | 3.59% (inactive) |
| CSCCC(NC(=O)c1ccc([N+](=O)[O-])cc1Cl)C(=O)OCC(=O)NCCCc1ccccc1 (configuration not stated) | -2.31% (inactive) |
| CC(=O)Nc1ccccc1-c1ccc(C)o1 | -8.39% (inactive) |
| Cc1cnc(C(=O)Nc2ccccc2-c2ccc(C)o2)cn1 | -0.7% (inactive) |
